Measurements as given in PubChem BioAssay (EPA / NIEHS).
Records with an inconclusive call do not appear. Calls of active or inactive are those of the source. Rule for the calls: active = hit-call score of the fitted dose curve at least 0.9, where 1 is the maximum; inconclusive = response in the unintended direction; inactive = score below 0.9.

Experiments:
[1] = tested on: guinea pig Leukotriene B4 Receptor (LTB4), gene 100379538; test: NVS_GPCR_gLTB4: NovaScreen (NVS) G Protein-Coupled Receptor Assay for guinea pig Leukotriene B4 Receptor (LTB4) (AID 2283247)
Summary of the method: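 Membranes from guinea pig spleen incubated 2 h with radioligand and compound; bound counts measured by filtration and scintillation. Screened first at 25 uM in duplicate, then actives titrated to a 50 uM top concentration relative to DMSO.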

[2] = target: guinea pig Opioid, Kappa 1 Receptor (OpiateK), OPRK1 (gene 100135587) (UniProt P41144); test: NVS_GPCR_gOpiateK: NovaScreen (NVS) G Protein-Coupled Receptor Assay for guinea pig Opioid, Kappa 1 Receptor (OpiateK) (AID 2283252);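 note: active means reduced radioligand binding relative to DMSO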
guinea pig Opioid, Kappa 1 Receptor (OpiateK), OPRK1 (gene 100135587), sequence (P41144 whole entry, looked up): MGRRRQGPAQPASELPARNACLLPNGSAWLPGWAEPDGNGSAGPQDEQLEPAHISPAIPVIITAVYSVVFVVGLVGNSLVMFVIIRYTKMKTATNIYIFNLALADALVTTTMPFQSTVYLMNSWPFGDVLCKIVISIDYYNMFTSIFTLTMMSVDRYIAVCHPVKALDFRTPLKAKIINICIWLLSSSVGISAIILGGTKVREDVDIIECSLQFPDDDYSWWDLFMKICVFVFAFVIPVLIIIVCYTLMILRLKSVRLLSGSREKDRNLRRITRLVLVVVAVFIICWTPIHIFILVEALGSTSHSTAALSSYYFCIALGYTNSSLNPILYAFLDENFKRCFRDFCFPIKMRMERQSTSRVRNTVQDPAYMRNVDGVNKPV
Summary of the method: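 Radioligand binding to kappa opioid receptor in guinea pig cerebellar membranes, read by filtration and scintillation at 2 h. Compounds first tested in duplicate at 25 uM, then actives in concentration series; signal loss fitted against DMSO.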

[3] = target: human Serotonin, 5-Hydroxytryptamine Receptor 2A (5HT2A), HTR2A (gene 3356) (UniProt P28223); test: NVS_GPCR_h5HT2A: NovaScreen (NVS) G Protein-Coupled Receptor Assay for human Serotonin, 5-Hydroxytryptamine Receptor 2A (5HT2A) (AID 2283249)
human Serotonin, 5-Hydroxytryptamine Receptor 2A (5HT2A), HTR2A (gene 3356), sequence (P28223 whole entry, looked up): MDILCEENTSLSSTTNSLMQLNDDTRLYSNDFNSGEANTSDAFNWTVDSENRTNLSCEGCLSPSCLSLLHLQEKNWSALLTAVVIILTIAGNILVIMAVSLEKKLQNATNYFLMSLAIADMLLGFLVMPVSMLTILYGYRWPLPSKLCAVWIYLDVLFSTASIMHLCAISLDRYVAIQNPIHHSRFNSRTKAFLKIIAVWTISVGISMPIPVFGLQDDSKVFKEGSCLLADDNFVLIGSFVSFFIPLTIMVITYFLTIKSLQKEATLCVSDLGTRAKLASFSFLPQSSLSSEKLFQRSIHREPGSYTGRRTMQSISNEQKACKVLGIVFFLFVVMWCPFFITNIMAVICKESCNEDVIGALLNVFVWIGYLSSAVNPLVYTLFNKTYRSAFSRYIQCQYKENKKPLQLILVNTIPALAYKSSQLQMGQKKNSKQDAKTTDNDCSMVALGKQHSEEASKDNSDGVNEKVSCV
Summary of the method: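 Radioligand displacement on human cortex tissue extract, counted by filtration and scintillation 1.5 h post-dosing. Initial single-concentration screen at 25 uM in duplicate, concentration series in follow-up; DMSO as baseline.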

[4] = tested on: guinea pig Muscarinic, Peripheral (Mperiperal) Receptor, Non-selective Binding, gene 100379235; test: NVS_GPCR_gMPeripheral_NonSelective: NovaScreen (NVS) G Protein-Coupled Receptor Assay for guinea pig Muscarinic, Peripheral (Mperiperal) Receptor, Non-selective Binding (AID 2283250)
Summary of the method: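 Screened in duplicate at 25 uM, hits retested in concentration series to 50 uM max, using bladder membrane radioligand displacement from guinea pig. Filtration and scintillation counting 1 h post-dose, fitted relative to DMSO.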

[5] = target: human Serotonin, 5-Hydroxytryptamine Receptor 6 (5HT6), HTR6 (gene 3362) (UniProt P50406); test: NVS_GPCR_h5HT6: NovaScreen (NVS) G Protein-Coupled Receptor Assay for human Serotonin, 5-Hydroxytryptamine Receptor 6 (5HT6) (AID 2283253)
human Serotonin, 5-Hydroxytryptamine Receptor 6 (5HT6), HTR6 (gene 3362), sequence (P50406 whole entry, looked up): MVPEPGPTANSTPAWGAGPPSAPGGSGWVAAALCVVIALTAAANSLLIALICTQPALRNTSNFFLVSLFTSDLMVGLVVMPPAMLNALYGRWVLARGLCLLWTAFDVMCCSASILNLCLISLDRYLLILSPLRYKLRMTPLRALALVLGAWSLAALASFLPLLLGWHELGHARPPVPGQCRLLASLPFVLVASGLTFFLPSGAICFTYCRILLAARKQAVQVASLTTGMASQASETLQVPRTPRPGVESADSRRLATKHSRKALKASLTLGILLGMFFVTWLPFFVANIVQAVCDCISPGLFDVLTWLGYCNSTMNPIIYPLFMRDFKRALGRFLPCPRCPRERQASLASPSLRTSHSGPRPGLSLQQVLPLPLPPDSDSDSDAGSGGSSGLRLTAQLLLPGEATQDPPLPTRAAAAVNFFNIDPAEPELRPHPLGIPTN
Summary of the method: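 Filter scintillation counting of radioligand displacement from HEK293-expressed 5HT6, 1 hour post-dose, with loss of signal relative to DMSO. Single 25 uM duplicates first, with concentration series for confirmation.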

[6] = target: human Adenosine A1 Receptor (AdoRA1), ADORA1 (gene 134) (UniProt P30542); test: NVS_GPCR_hAdoRA1: NovaScreen (NVS) G Protein-Coupled Receptor Assay for human Adenosine A1 Receptor (AdoRA1) (AID 2283254)
human Adenosine A1 Receptor (AdoRA1), ADORA1 (gene 134), sequence (P30542 whole entry, looked up): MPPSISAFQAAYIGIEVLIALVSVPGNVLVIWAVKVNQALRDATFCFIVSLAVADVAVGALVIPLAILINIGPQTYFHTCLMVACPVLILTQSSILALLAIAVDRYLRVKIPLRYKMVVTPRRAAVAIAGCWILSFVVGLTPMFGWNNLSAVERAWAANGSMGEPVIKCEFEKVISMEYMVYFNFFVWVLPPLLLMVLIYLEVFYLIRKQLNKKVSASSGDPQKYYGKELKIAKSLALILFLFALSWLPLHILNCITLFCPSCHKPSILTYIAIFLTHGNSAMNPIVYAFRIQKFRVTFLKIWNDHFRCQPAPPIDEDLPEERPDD
Summary of the method: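 Hum. cortical membranes + radioligand, cmpd 1 h; filtration, scintillation count. Readout = decrease vs DMSO. Primary 25 uM dup; hits → conc. series.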

[7] = tested on: bovine Histamine 1 Receptor (H1), gene 281231; test: NVS_GPCR_bH1: NovaScreen (NVS) G Protein-Coupled Receptor Assay for bovine Histamine 1 Receptor (H1) (AID 2283246)
Summary of the method: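 Hits from a 25 uM duplicate primary screen were retested in concentration series (top 50 uM); binding measured as scintillation-counted displacement of radioligand from bovine cerebellar membranes after 1 h, normalised to DMSO.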

[8] = target: human Serotonin, 5-Hydroxytryptamine Receptor 5A (5HT5A), HTR5A (gene 3361) (UniProt P47898); test: NVS_GPCR_h5HT5A: NovaScreen (NVS) G Protein-Coupled Receptor Assay for human Serotonin, 5-Hydroxytryptamine Receptor 5A (5HT5A) (AID 2283251)
human Serotonin, 5-Hydroxytryptamine Receptor 5A (5HT5A), HTR5A (gene 3361), sequence (P47898 whole entry, looked up): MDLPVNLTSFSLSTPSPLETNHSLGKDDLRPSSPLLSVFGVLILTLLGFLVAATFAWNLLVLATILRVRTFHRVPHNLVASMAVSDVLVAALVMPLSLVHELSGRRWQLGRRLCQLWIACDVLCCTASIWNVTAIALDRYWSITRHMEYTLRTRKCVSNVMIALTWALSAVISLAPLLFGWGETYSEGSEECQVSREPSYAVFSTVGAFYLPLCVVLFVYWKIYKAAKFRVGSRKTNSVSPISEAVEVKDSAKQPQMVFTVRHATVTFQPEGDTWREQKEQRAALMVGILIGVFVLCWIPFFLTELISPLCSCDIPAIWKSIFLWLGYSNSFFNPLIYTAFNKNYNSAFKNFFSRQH
Summary of the method: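 Membranes from HEK293 cells, radioligand binding read by filtration and scintillation after 1 h. Single-concentration duplicate testing at 25 uM, then concentration-response for actives; positive-direction fitting relative to DMSO.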

[9] = target: Adenosine receptor A1 (Bos taurus) (UniProt P28190); test: NVS_GPCR_bAdoR_NonSelective: NovaScreen (NVS) G Protein-Coupled Receptor Assay for bovine Adenosine Receptor (AdoR), Non-selective Binding (AID 2283244)
Adenosine receptor A1 (Bos taurus), sequence (P28190 whole entry, looked up): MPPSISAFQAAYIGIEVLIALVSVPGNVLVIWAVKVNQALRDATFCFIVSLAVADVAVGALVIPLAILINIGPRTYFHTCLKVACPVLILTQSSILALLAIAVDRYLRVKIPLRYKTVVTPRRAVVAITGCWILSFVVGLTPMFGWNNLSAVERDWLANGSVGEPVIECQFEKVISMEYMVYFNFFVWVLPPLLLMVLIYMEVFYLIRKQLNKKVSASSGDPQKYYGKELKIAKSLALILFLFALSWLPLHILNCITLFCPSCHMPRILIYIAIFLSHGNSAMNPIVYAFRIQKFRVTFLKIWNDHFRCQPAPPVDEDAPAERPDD
Summary of the method: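 Cell-free binding with membranes from bovine striatum: radioligand displaced by test chemical, read after 1 h by filtration and scintillation. Single-point 25 uM duplicate primary, 50 uM top concentration in follow-up curves, DMSO baseline.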

## COc1ccc2sc(C(=O)Nc3nnn[nH]3)c(OC(C)C)c2c1
[1]
  outcome: inactive

## O=C(O)CC(O)C(=O)O (stereo unspecified)
[2]
  outcome: inactive

## CCOC(=O)c1ccc(C2CCC(NC[C@H](O)COc3ccc(O)c(NS(C)(=O)=O)c3)CC2)cc1 (stereo partly specified)
[3]
  AC50: 23.4 µM (active)
[4]
  AC50: 23.4 µM (active)
[5]
  AC50: 13 µM (active)
[6]
  outcome: inactive

## O=c1[nH]c2ccc(S(=O)CCN3CCC(Cc4ccc(F)cc4)CC3)cc2o1 (stereo unspecified)
[7]
  AC50: 3.91 µM (active)
[3]
  AC50: 2.59 µM (active)
[2]
  outcome: inactive

## CNS(=O)(=O)c1cc(C(=O)N2CCC(CCN3C4CCC3CC(n3c(C)nc5ccccc53)C4)(c3cccc(F)c3)CC2)c(Cl)cc1F (stereo unspecified)
[3]
  AC50: 1.52 µM (active)
[4]
  AC50: 5.36 µM (active)
[2]
  AC50: 0.935 µM (active)

## On1ccccc1=S
[2]
  AC50: 10.4 µM (active)

## CC[C@H]1CC[C@H](NCc2cc3c(cc2OC)[C@H]2C[C@H]2C(=O)N3C)[C@H](c2ccccc2)N1
[3]
  AC50: 9.49 µM (active)
[4]
  AC50: 1.05 µM (active)
[2]
  AC50: 2.02 µM (active)
[6]
  AC50: 13.6 µM (active)

## COc1cccc(-c2ccc(/C=C\CN3CCCCCC3)cc2Cl)c1
[7]
  AC50: 8.81 µM (active)
[3]
  AC50: 15.8 µM (active)
[4]
  AC50: 11.1 µM (active)
[8]
  AC50: 22.6 µM (active)

## O=C(CCCCCCCCc1cccnc1)N1CCC(C=C(c2ccccc2)c2ccccc2)CC1
[1]
  outcome: inactive
[3]
  outcome: inactive
[8]
  outcome: inactive

## COc1ccc(-n2nc(C(F)F)cc2-c2ccc(S(C)=O)cc2)cc1 (stereo unspecified)
[6]
  AC50: 5.7 µM (active)

## Cc1ccc(C)c(O)c1
[9]
  outcome: inactive
